A selection: hits, their analogues and other compounds. The true share with any hit is near 3.1%.
Vif-APOBEC3G blk: blocks the Vif interaction with human APOBEC3G; Q9HC16; HeLa A3G-eYFP + Vif (tagged APOBEC3G with the HIV-1 protein that degrades it), YFP fluorescence, overnight; Potency, µM (titrated, usually from 46.1 µM), hits mostly inhibitors; hit rate 0.076% among 410,000; also: nearly all actives have a fitted effect of over 60% in size
Target sequence (Q9HC16 whole entry, looked up): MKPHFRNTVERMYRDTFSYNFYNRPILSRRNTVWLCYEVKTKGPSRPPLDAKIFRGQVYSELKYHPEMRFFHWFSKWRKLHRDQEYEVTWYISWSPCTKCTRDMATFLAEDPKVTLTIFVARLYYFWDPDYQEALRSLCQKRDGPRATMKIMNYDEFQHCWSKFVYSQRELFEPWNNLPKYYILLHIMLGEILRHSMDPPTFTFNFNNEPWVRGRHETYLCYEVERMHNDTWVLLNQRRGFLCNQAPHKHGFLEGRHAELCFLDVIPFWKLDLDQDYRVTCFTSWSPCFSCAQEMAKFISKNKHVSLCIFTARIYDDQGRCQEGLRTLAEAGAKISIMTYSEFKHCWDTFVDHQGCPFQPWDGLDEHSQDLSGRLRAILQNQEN
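HeLa cells stably expressing Vif and C-terminally eYFP-tagged A3G, seeded overnight at 37 deg C, then exposed to compound by pintool overnight at 37 deg C. Rise in yellow fluorescence (Ex 488/Em 500-530, Acumen) marks blocked Vif-driven A3G degradation.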
Vif-A3F inh: Vif-A3F binding inhibition | Potency, µM (doses to about 46.1 µM) | AID 602313 | hit rate 0.2% among 390,000 | HeLa A3F-eYFP + Vif (tagged APOBEC3F with the HIV-1 protein that degrades it), YFP fluorescence increase; also: nearly all actives have a fitted effect of over 65% in size
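HeLa cells stably expressing Vif plus C-terminally eYFP-tagged A3F were seeded, incubated overnight at 37 deg C, dosed with compound, incubated overnight again at 37 deg C. Yellow fluorescence (Ex 488/Em 500-530) reported blocked Vif-mediated A3F-eYFP degradation.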
VDR inh: vitamin D3 receptor (human) inhibition. Potency, µM, hits mostly inhibitors. AID 504847. VDR-SRC2-3 peptide fluorescence polarization, 2 h. P11473. hit rate 0.93% among 400,000
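Two reagent solutions held at 4 deg C in the dark were dispensed, compounds pinned at 23 nl, and the mixture incubated 2 h at room temperature. Read-out: fluorescence polarization of VDR–SRC2-3 peptide binding.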
PLK1 PBD block: blocks phosphopeptide binding to human PLK1 polo-box domain | hit rate 2.8% among 360,000 | Potency, µM, usual class: inhibitors | Plk1 PBD binding of FITC phosphopeptide, fluorescence polarization | AID 720504; also: series mostly up to about 57 µM; nearly all actives have a fitted effect of over 65% in size
TSHR antagonist: blocks TSH signaling through the human TSH receptor; hit rate 0.2% among 330,000; AID 504810; activity change, negative = inhibition, % at 11.5 µM; TSHR-expressing cells, TSH-stimulated cAMP HTRF, 2 h; stronger effect = lower value; P16473;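 active = activity change below a set negative limit, meaning inhibition stronger than a set level, cut at about -70% in these data; inconclusive = activity change between two set negative limits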
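TSHR-expressing cells, 200/well, pre-treated with compound, then stimulated with EC80 TSH (4nM final) for 2 hours at 37 deg C. cAMP measured by competitive HTRF: anti-cAMP cryptate antibody in lysis buffer plus cAMP-d2, read after 30 minutes at room temperature.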
Of the large screens only hits and unclear results are named; the others gave an inactive call; ! = not confirmed by another sample. Unless noted, calls follow the shape of the dose curve; as a rule, active = well fitted curve in the direction sought with a large enough effect; inconclusive = small, poorly fitted or top-dose-only effect, or another doubt; inactive = no such curve, though single readings can be large; an effect the other way counts as inactive or inconclusive.

CCNC(=O)Nc1ccc(-n2nc(C)c(C(=O)OCC)c2C)nc1	PLK1 PBD block 15µM
c1ccc2nccnc2c1	none (no result: Vif-A3F inh, VDR inh, PLK1 PBD block, TSHR antagonist)
CCOC(=O)c1nn(-c2ccccc2)c(=O)c2c(NC(C)=O)scc12	none
S=C(Nc1cccc(Br)c1)c1ccccc1	PLK1 PBD block 13µM
Cc1cc(N2C(=O)C(O)=C(C(=O)c3ccc(C)o3)C2c2cccc(Oc3ccccc3)c2)no1 (stereo not given)	VDR inh inconclusive, PLK1 PBD block 24µM
Cc1c(C=O)ccc(N(C)C)c1C	none (no result: Vif-A3F inh, VDR inh, PLK1 PBD block, TSHR antagonist)
CCN(CC)c1ccc(N=C2C=CC(=O)C=C2NC(C)=O)cc1	Vif-A3F inh inconclusive, VDR inh 71µM (no result: TSHR antagonist)
CC[C@H](C)[C@H](NC(=O)[C@H](N)Cc1ccc(O)cc1)C(=O)N[C@@H](CC(N)=O)C(=O)N[C@@H](CC(C)C)C(=O)N[C@H](C(=O)N[C@@H](C(=O)N[C@@H](CCCN=C(N)N)C(=O)N[C@@H](CCC(N)=O)C(=O)N[C@@H](CCCN=C(N)N)C(=O)N[C@H](Cc1ccc(O)cc1)C(N)=O)[C@@H](C)O)[C@@H](C)CC	none (no result: Vif-APOBEC3G blk, Vif-A3F inh, PLK1 PBD block, TSHR antagonist)
COc1cc(/C=C2/C(=O)N(c3ccc(Br)cc3)N=C2C)cc([N+](=O)[O-])c1O	none (no result: Vif-APOBEC3G blk, Vif-A3F inh, VDR inh, PLK1 PBD block)
CCOP(=O)(CC(C(C)=O)C(O)c1ccccc1)OCC (stereo not given)	none
CC(=O)Nc1ccc(-c2csc(NCCc3ccccc3)n2)cc1	none
O=S(=O)(NC(=S)c1ccccc1)c1ccccc1	PLK1 PBD block inconclusive (no result: TSHR antagonist)
COc1cc(OC)c(NC(=O)Cn2cnc3sc(C)c(S(=O)(=O)N4CCOCC4)c3c2=O)cc1Cl	TSHR antagonist -97.2
CC(S(=O)(=O)c1ccccc1)S(=O)(=O)c1ccccc1	none (no result: VDR inh, TSHR antagonist)
O=C1C(=O)c2ccccc2C(O)=C1c1cccc([N+](=O)[O-])c1	PLK1 PBD block 26.7µM
COc1ccc(C[C@H]2CN3C(=NC[C@@H]3Cc3ccc(O)cc3)N2C[C@H](C)NC(=O)CCC2CCCCC2)cc1	none
CC(=O)Oc1cc2c(C(=O)NCCCN3CCOCC3)c(C)oc2c2ccccc12	PLK1 PBD block 29.9µM
O=C(CSc1n[nH]c(-c2ccccc2Cl)n1)NCCc1ccccc1	none (no result: PLK1 PBD block, TSHR antagonist)
O=C(O)CSc1nnc(CNc2ccc(Cl)cc2)n1Cc1ccccc1	VDR inh inconclusive, PLK1 PBD block 27µM
COc1cc(/C=C2/C(=O)NN(c3ccc(F)cc3)C2=O)cc(Cl)c1O	VDR inh inconclusive, PLK1 PBD block 30µM
CC(C)Oc1ccc(CNC(=O)c2ccc(NC(=O)c3nsc4ccccc34)cc2)cc1	none (no result: PLK1 PBD block, TSHR antagonist)
N#C/C(=C\c1c(Oc2ccc(Cl)cc2)nc2ccccn2c1=O)C(=O)NC1CCS(=O)(=O)C1 (stereo not given)	Vif-APOBEC3G blk inconclusive, VDR inh 50µM
CSc1nnc2c3ccccc3n(CCc3ccccc3)c2n1	none
CCOCC(=O)Nc1ccc(-c2cn3c(C)csc3n2)cc1	none (no result: PLK1 PBD block, TSHR antagonist)
O=C(c1cccc(Br)c1)N1CCN(c2cnn(-c3ccccc3)c(=O)c2Cl)CC1	none
COCCCNc1nc2c(c(=O)[nH]c(=O)n2C)n1CC(O)COc1ccccc1 (stereo not given)	none
COc1ccc(NC(=O)c2ccco2)cc1NC(=O)COc1ccccc1[N+](=O)[O-]	none
COc1ccc(Cl)cc1NC(=O)c1cnc2sc(N3CCOCC3)nn2c1=O	none (no result: PLK1 PBD block, TSHR antagonist)
COCCCNc1nc2c(c(=O)[nH]c(=O)n2C)n1CC(O)COc1ccccc1C (stereo not given)	PLK1 PBD block 24µM
NC(=O)c1cc(-c2csc(NCCc3ccccc3)n2)ccc1O	Vif-A3F inh inconclusive, PLK1 PBD block 30µM
NS(=O)(=O)c1ccc(N/N=C/c2ccc(O)c(O)c2O)c([N+](=O)[O-])c1	VDR inh inconclusive, PLK1 PBD block 2.99µM
O=C(c1ccncc1)N1CCC2(CCCN(c3ccccn3)C2)CC1	none (no result: Vif-APOBEC3G blk, Vif-A3F inh, PLK1 PBD block, TSHR antagonist)
COc1ccccc1NC(=O)C1=C(C)Nc2nc(SCc3ccccc3Cl)nn2C1c1ccccn1 (stereo not given)	none (no result: PLK1 PBD block, TSHR antagonist)
COc1ccc(-c2c(C)n([O-])c(C)c(C)[n+]2=O)cc1	PLK1 PBD block 24µM
COc1ccc(-c2ccc(C(C)=O)cc2)cc1C1C2C=CCCC2(C)C(=O)N1Cc1ccccc1 (stereo not given)	none (no result: Vif-A3F inh, PLK1 PBD block, TSHR antagonist)
CC(C)C[C@H](NC(=O)[C@H](CO)NC(=O)[C@@H]1CCCN1C(=O)[C@H](Cc1ccc(O)cc1)NC(=O)[C@H](CC(C)C)NC(=O)[C@H](CC(C)C)NC(=O)[C@@H]1CCCN1C(=O)[C@@H](NC(=O)[C@H](CO)NC(=O)[C@H](CO)NC(=O)[C@H](CO)NC(=O)[C@H](CO)NC(=O)[C@@H]1CCCN1C(=O)[C@@H](NC(=O)[C@@H](N)CO)C(C)C)[C@@H](C)O)C(=O)N[C@@H](C)C(=O)N[C@@H](CC(C)C)C(=O)N1CCC[C@H]1C(=O)N[C@@H](C)C(=O)N1CCC[C@H]1C(=O)O	none (no result: Vif-APOBEC3G blk, Vif-A3F inh, PLK1 PBD block, TSHR antagonist)
Cn1nc([N+](=O)[O-])nc1Oc1ccccc1F	PLK1 PBD block 24µM
Nc1ccccc1SSc1ccccc1N	VDR inh 10µM, PLK1 PBD block 0.597µM
CC(C)[C@@H](CC(=O)N[C@@H]1CCCC[C@H]1C(=O)N[C@H](CC(=O)N[C@@H](CCC(=O)O)CC(=O)O)Cc1ccccc1)NC(=O)C[C@H](Cc1ccccc1)NC(=O)[C@@H]1CNCC[C@H]1N	none (no result: Vif-APOBEC3G blk, Vif-A3F inh, PLK1 PBD block, TSHR antagonist)

Screening data: PubChem BioAssay, National Center for Advancing Translational Sciences (NCATS)
